ATXN2 expr inh = inhibitors of ATXN2 expression. HEK-293 ATXN2-luciferase reporter, luminescence, 24 h. actives 0.72% (n = 360,000). Potency, µM (top dose mostly 57 µM), inactives show at the top dose activity change, negative = inhibition, usual class: inhibitors. AID 1745845; further: on the % scale 0 is the no-effect control and ±100 the full control effect; nearly all actives have a fitted effect of over 55% in size
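ATXN2-luciferase reporter cells (luciferase flanked by upstream and downstream ATXN2 gene portions) were treated 24 h at 37 °C with compounds at up to 57 uM. SteadyGlo luminescence gave expression; GF-AFC fluorescence gave viability.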
A549 viability = counter-screen for Nrf2 inhibitors: cytotoxicity in A549 cells. A549 ARE-Fluc cells, CellTiter-Fluor viability, 18-24 h. Potency, µM (highest dose often 46 µM), without a hit: at the top dose activity change, negative = cytotoxicity, hits mostly inhibitors. actives 0.16% (n = 390,000). AID 504648; further: on the % scale 0 is the no-effect control and ±100 the full control effect
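Cytotoxicity counterscreen: CellTiter-Fluor fluorescence was measured in A549 ARE_Fluc cells after 18-24 h of compound exposure in a concentration series. The subsequent BugLite luminescent read reports ARE-luciferase activity.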
Nrf2 block = Nrf2 pathway inhibition | A549 ARE-Fluc reporter, luciferase luminescence, 18-24 h | Potency, µM (series often up to 46 µM), inactives show at the top dose activity change, negative = inhibition, usual class: inhibitors | actives 2.1% (n = 360,000) | AID 504444; further: on the % scale 0 is the no-effect control and ±100 the full control effect; nearly all actives have a fitted effect of over 60% in size
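Nrf2 activity is the BugLite luminescence, read 15 min after reagent at room temperature, following CellTiter-Fluor cytotoxicity readout (30 min, 37C). Compound titrations were applied for 18-24 h to 5000 A549 ARE_Fluc cells/well in 5% FBS OPTI-MEM.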
S2 tox = reduces viability in counter-screen for ATXN expression inhibitors. actives 0.49% (n = 400,000). Potency, µM (highest dose often 56.7 µM), most hits filed as cytotoxic. AID 651635. S2 cells (HEK-293 line with an ATXN2-luciferase reporter) viability, CellTiter-Fluor protease fluorescence, 24 h; further: nearly all actives have a fitted effect of over 40% in size
Nrf2 activator = activates Nrf2 signaling; Potency, µM (series often up to 46.1 µM), for the others: at the highest dose activation, hits mostly activators; actives 0.31% (n = 410,000); AREc32 ARE-luciferase reporter (MCF7-derived line), luminescence, 24 h; further: % of control where 0% means no effect; nearly all actives have a fitted effect of over 65% in size
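For detection, Steady-Glo was added and plates sat 30 min at RT; before that, AREc32_Fluc cells grown overnight in OPTI-MEM/5% FBS had been treated with 23 nL compound for 24 hr at 37 deg C.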
* marks the source's active call; other numbers are inactive results; i = inactive; ? = inconclusive; . = no result given; ! = a repeat was not active; [ ] = remark or other dose. An excerpt weighted towards active compounds, which were near 2.9% of everything screened. The call rests on the fitted dose curve; in most records, active means well fitted curve in the direction sought with a large enough effect; inconclusive means small, poorly fitted or top-dose-only effect, or another doubt; inactive means no such curve, though single readings can be large; an effect the other way counts as inactive or inconclusive. Potency means the concentration at half of the fitted maximal effect.

SMILES	ATXN2 expr inh	A549 viability	Nrf2 block	S2 tox	Nrf2 activator
CC1=C(C(=O)OC(C)C)C(c2cccs2)NC(=S)N1 (stereo unspecified)	-7%	3%	-9%	i	0%
O=C1NC(=S)S/C1=C\C=C\c1ccc([N+](=O)[O-])o1	?	?	?	8.9µM*	?
CC1(c2cccc(Br)c2)NC(=O)N(CC(=O)c2ccc3c(c2)OCCO3)C1=O (stereo unspecified)	-10%	1%	-20%	i	3%
Cc1nnc(SCC(=O)N/N=C/c2cn(-c3ccccc3)nc2-c2ccccc2)n1-c1ccccc1	-6%	-29%	16µM*	?	2%
CC1=NN(c2ccccc2)C(=O)C1C(=O)c1ccc(Cl)cc1 (stereo unspecified)	?	?	18µM*	?	0%
CCc1ccc(-c2csc(NC(=O)c3cccnc3)n2)cc1	3%	-9%	15µM*	i	4%
COCCn1c(=O)c2c(nc3n2CCCN3CCc2ccccc2)n(C)c1=O	1%	3%	-26%	?	1%
Cc1cc2c(cc(C(=O)OC(C(=O)NCC3CCCO3)C(C)C)n2C)o1 (stereo unspecified)	-18%	-11%	?	?	-1%
O=C(Nc1ccccn1)c1ccc(S(=O)(=O)c2ccc(Cl)cc2)cc1	7%	-12%	5.8µM*	i	3%
Cc1ccc(C)c(N2CCN(CCCNC(=O)c3cnn(-c4ccccc4)c3C3CCN(C(=O)OC(C)(C)C)CC3)CC2)c1	.	?	18µM*	.	-1%
O=C(CNS(=O)(=O)c1ccc([N+](=O)[O-])cc1)N/N=C\c1ccc(O)cc1	.	6%	-8%	i	0%
COc1cccc(NC(=O)CSc2nc3cc(OC)c(OC)cc3c3nc(-c4ccccc4)nn23)c1	-2%	7%	3%	i	0%
CS(=O)(=O)c1ccc(Cl)c(NC(=O)CCl)c1	?	-15%	21µM*	?	?
COc1ccc(C=O)cc1OS(=O)(=O)c1ccc(NC(C)=O)cc1	-17%	10%	10%	i	0%
O=C(Nc1scc(-c2ccc(Br)cc2)c1C(=O)O)c1ccccc1F	14%	-11%	10µM*	i	-1%
COc1ccc(CCC(=O)Nc2nnc(C(F)(F)F)s2)cc1	7%	-6%	8%	i	-1%
Cc1ccnc(S(=O)(=O)Cc2ccc([N+](=O)[O-])cc2)n1	.	-7%	?	i	13µM*
O=C(CSc1ncnc2[nH]ncc12)Nc1nc(-c2ccc(F)c(F)c2)cs1	.	7%	6.5µM*	i	7%
COc1ccc(C)cc1NS(=O)(=O)c1ccc2c3c(cccc13)C(=O)N2	28µM*	?	?	?	0%
Cc1ccc(-c2nnc(N3CCN(c4ccccn4)CC3)c3ccccc23)cc1	?	?	23µM*	?	0%
COC(=O)N/N=C/c1cccs1	-10%	8%	5%	i	-1%
COc1ccccc1-c1cc(C(F)(F)F)nc(S(C)(=O)=O)n1	?	-29%	?	32µM*	?
C[C@@H]1CC(=O)NN=C1c1ccc(NN=C(C#N)C#N)cc1	27µM*!	.	.	25µM*	.
CC1C(=O)Nc2ccc(S(=O)(=O)N3CCN(c4cccc(Cl)c4)CC3)cc2NC1=O (stereo unspecified)	?	-14%	?	?	-1%
CN1C(=O)c2oc3ccccc3c(=O)c2C1c1ccccn1 (stereo unspecified)	-11%	0%	.	i	0%
SMILES	ATXN2 expr inh	A549 viability	Nrf2 block	S2 tox	Nrf2 activator
Nn1c(SCC(=O)Nc2ccc(F)cc2F)nnc1C1CCCCC1	36%	.	7%	i	1%
Cc1c(Cl)cccc1NC(=O)Nc1ccc2snnc2c1	?	?	21µM*	i	-1%
O=C(Nc1ccc(N2CCN(Cc3ccccc3F)CC2)cc1)c1ccccc1[N+](=O)[O-]	-13%	-1%	-23%	i	0%
Brc1cccc(-c2nc3c4ccccc4ccn3c2Cc2ccsc2)c1	42%	.	.	i	11µM*
O=C(N/N=C/C(Br)=C/c1ccccc1)c1ccccc1F	-18%	3%	?	i	13µM*
Cc1cc(=O)oc2ccc(OC(C)C(=O)O)cc12 (stereo unspecified)	-5%	0%	-16%	i	0%

Assay outcomes deposited in PubChem BioAssay by National Center for Advancing Translational Sciences (NCATS).
